Results filed as inconclusive are left out. Entries that show only a call come without a potency. Calls of active or inactive are those of the source. Calls come from the whole dose curve; as a rule, active = well fitted inhibition curve with a large enough effect; inconclusive = small, poorly fitted or top-dose-only effect; inactive = flat fitted curve, though single readings scatter. Peptide text beside a SMILES is read from it.
Potency is the fitted concentration of half-maximal effect.

The assay concerns CP203. As to the kind of experiment: qHTS profiling for inhibitors of Plasmodium falciparum proliferation (AID 504749). Note: nearly all actives have a fitted effect of over 60% in size. The note with it: P. falciparum in erythrocytes, SYBR Green DNA, 72 h; series mostly up to 28.7 µM. The text has this: NIH National Institute of Allergy and Infectious Diseases [NIAID] NIH Chemical Genomics Center [NCGC] MLPCN Grant: None Assay Provider: Xinzhuan Su, NIAID NCGC Assay Overview: Plasmodium falciparum is a virulent malarial parasite that kills 1-2 million people worldwide each year. Transmitted by mosquitoes, the sporozoite form of the parasite enters the blood stream to infect hepatocytes, where they become merozoites that infect red blood cells (erythrocytes). Within erythrocytes, merozoites begin a […] cycle of growth and division, after which the parasite is released to infect new red blood cells. Gametocytes, which form within erythrocytes as well, circulate in the bloodstream and are ingested by the mosquito, thereby completing the life cycle. To profile malarial isolates for differential chemical responses and to identify inhibitors of malarial growth, an assay that measures P. falciparum growth and replication within erythrocytes was employed. This assay uses a DNA binding fluorescent dye (SYBR Green) to detect parasite DNA following cell lysis. Because mature erythrocytes lack DNA, only Plasmodium-derived DNA is detected.
NCGC Assay Protocol Summary: The SYBR Green viability assay was adapted from a method described previously (Plouffe et al., 2008). For screening 3 ul culture medium was dispensed into 1536 well black clear bottom plates (Aurora Biotechnologies) using a Multidrop Combi (Thermo Fisher Scientific Inc.), 23 nL compounds in DMSO were added by a pin tool (Kalypsys), and 5 ul of erythrocytes infected with P. falciparum (0.3% parasitemia, 2.5% hematocrit final concentration) were added. The plates were incubated at 37 C in a humidified incubator in 5% CO2 for 72 h, and 2 ul lysis buffer (20 mM Tris HCl, 10 mM EDTA, 0.16% saponin, 1.6% triton X, 10X SYBR Green I supplied as 10,000X […] by Invitrogen) was added to each well. The plates were mixed for 25 sec with gentle shaking and incubated overnight at room temperature in the dark. The following morning, fluorescence intensity at 485(14) nm excitation and 535(25) nm emission wavelengths was measured on an EnVision (Perkin Elmer) plate reader. Plate reads were normalized relative to the control inhibitor (0.29 uM artemisinin) and vehicle (DMSO) wells present on each plate and then corrected by an algorithm using vehicle-only control plates at the beginning and end of the compound plate stack.
A general note: qHTS replaces the single test concentration by a dilution series.
For the compound `O=C(NCCO[N+](=O)[O-])c1cccnc1`, the Potency entry is “inactive”.

Consider `Nc1ccc(S(N)(=O)=O)cc1`, for which the Potency entry was “inactive”.

`O=C(CS(=O)Cc1ccco1)NCC=CCOc1cc(CN2CCCCC2)ccn1` (stereo not given): the Potency result is “inactive”.

On to `CCCOc1ccc2nc(NC(=O)OC)[nH]c2c1`, for which the Potency entry was “inactive”.

Turning to `C=C(c1ccc(C(=O)O)cc1)c1cc2c(cc1C)C(C)(C)CCC2(C)C`, the Potency entry is “inactive”.

For `Cc1cc(=O)oc2cc(O)ccc12`, the Potency result is “inactive”.

For the compound `C=CCc1cc(OC)c(O)c(C(=O)NCCO)c1`, the Potency result is “inactive”.

Consider `CN(C)C(=O)COC(=O)Cc1ccc(OC(=O)c2ccc(N=C(N)N)cc2)cc1`, for which the Potency entry is “inactive”.

`COC(=O)C1=C(C)NC(C)=C(C(=O)OCCCN2CCC(c3ccccc3)(c3ccccc3)CC2)C1c1cccc([N+](=O)[O-])c1` (stereo not given): the Potency is 9.53 µM (active).

Turning to `CS(=O)(=O)OCCCCOS(C)(=O)=O`, the Potency result was “inactive”.

`Nc1ccn([C@@H]2O[C@H](CO)[C@@H](O)C2O)c(=O)n1` (stereo not given in full): the Potency result was “inactive”.

`CC(S)C(=O)NCC(=O)O` (stereo not given): the Potency entry was “inactive”.

Consider `COc1ccc(C2(C#N)CCC(C(=O)O)CC2)cc1OC1CCCC1` (stereo not given), for which the Potency entry is “inactive”.

Regarding `CC(C)c1ccc2oc3nc(N)c(C(=O)O)cc3c(=O)c2c1`, the Potency result is “inactive”.

For the compound `Cc1c(C(=O)NN2CCCCC2)nn(-c2ccc(Cl)cc2Cl)c1-c1ccc(Cl)cc1`, the Potency is 13.5 µM (active).

On to `C[Se]CCC(N)C(=O)O` (stereo not given), for which the Potency result is “inactive”.

`Cc1cc2c(s1)Nc1ccccc1N=C2N1CCN(C)CC1`: the Potency result was “inactive”.

For `Cc1c(OCC(F)(F)F)ccnc1CS(=O)c1nc2ccccc2[nH]1` (stereo not given), the Potency result is “inactive”.

For `CN(C)CCc1c[nH]c2ccc(Cn3cncn3)cc12`, the Potency result is “inactive”.

Take `CNC[C@@H](O)[C@@H](O)[C@H](O)[C@H](O)CO`: the Potency entry was “inactive”.

With `O=C(O)c1cc(=O)c2c(OCC(O)COc3cccc4oc(C(=O)O)cc(=O)c34)cccc2o1`, the Potency result was “inactive”.

For the compound `C[C@H](Cn1cnc2c(N)ncnc21)OCP(=O)(O)O`, the Potency result is “inactive”.

For `COC(=O)[C@H](Cc1ccccc1)NC(=O)[C@@H](N)CC(=O)O` (H-Asp-Phe-OMe), the Potency result was “inactive”.

In the case of `CCOc1cc(CC(=O)N[C@@H](CC(C)C)c2ccccc2N2CCCCC2)ccc1C(=O)O`, the Potency entry was “inactive”.

Take `Cc1ncc([N+](=O)[O-])n1CC(C)O` (stereo not given): the Potency entry was “inactive”.

As for `CCc1nc(N)nc(N)c1-c1ccc(Cl)cc1`, the Potency entry was “inactive”.

For `CC1(C)NC(=O)N(c2ccc([N+](=O)[O-])c(C(F)(F)F)c2)C1=O`, the Potency result is “inactive”.

Turning to `CCCCN(CCCC)CCC(O)c1cc2c(Cl)cc(Cl)cc2c2cc(C(F)(F)F)ccc12` (stereo not given), the Potency is 0.0228 µM (active).

On to `CC(C)(S)[C@@H](N)C(=O)O`, for which the Potency result is “inactive”.

`CCCCCCCCCCCCCCCCCCCCCCO`: the Potency result is “inactive”.

Turning to `Cc1cccc(C)c1OCC(=O)N[C@@H](Cc1ccccc1)[C@@H](O)C[C@H](Cc1ccccc1)NC(=O)[C@H](C(C)C)N1CCCNC1=O`, the Potency was 6.01 µM (active).

As to `COCCCOc1ccnc(CS(=O)c2nc3ccccc3[nH]2)c1C` (stereo not given), the Potency result was “inactive”.

In the case of `Cc1cc2cc3c(C)cc(=O)oc3c(C)c2o1`, the Potency entry is “inactive”.

For the compound `CNC[C@H](O)c1ccc(O)c(O)c1`, the Potency entry was “inactive”.

With `CCC1=C(C)CN(C(=O)NCCc2ccc(S(=O)(=O)NC(=O)NC3CCC(C)CC3)cc2)C1=O` (stereo not given), the Potency result was “inactive”.

For `C[C@]12CCC(=O)C=C1CC[C@@H]1[C@H]2[C@@H](O)C[C@@]2(C)[C@H]1CC[C@]2(O)C(=O)CO`, the Potency result is “inactive”.

In the case of `Cn1c(NCCN(CCO)CCCc2ccc([N+](=O)[O-])cc2)cc(=O)n(C)c1=O`, the Potency result was “inactive”.

In the case of `COc1ccc2cc([C@H](C)C(=O)O)ccc2c1`, the Potency entry was “inactive”.

With `Clc1ccc(C(Cn2ccnc2)OCc2ccsc2Cl)c(Cl)c1` (stereo not given), the Potency was 4.78 µM (active).

As to `O=c1oc2cc(O)ccc2s1`, the Potency result is “inactive”.

For the origin of these results see PubChem BioAssay (NCATS).
